Laboratory results: PubChem BioAssay (Tox21)
Inconclusive results are not listed. Activity calls are given as the source filed them. Calls follow the shape of the dose curve; as a rule, active = well fitted curve in the direction sought with a large enough effect in the repeat runs; inconclusive = weak or mixed curves; inactive = no such curve, though single readings can be large; an effect the other way counts as inactive or inconclusive.

Assays:
[1] = qHTS RealTime-Glo MT Cell Viability Assay in HepG2 cells - 40 hour (AID 1224870); also: nearly all actives have a fitted effect of over 50% in size
Procedure, shortened: (§1)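 HepG2 cells (600/well) mixed with RealTime-Glo MT reagent, settled 5 h at 37 C/5% CO2 before compound addition. Nonlytic NanoLuc luminescence from viable-cell prosubstrate reduction read repeatedly during 40 h treatment at 37 C.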

[2] = A CellTox Green Cytotoxicity Assay to monitor cytotoxicity in HEK293 cells - 40 hour (AID 1224871); also: nearly all actives have a fitted effect of over 45% in size
Procedure, shortened: (§2)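 HEK293 cells, 600/well, were preincubated 5 hours and then exposed to compounds at 37 C for up to 40 hours. A cell-impermeant cyanine dye staining dead-cell DNA was read by fluorescence at 0, 8, 16, 24, 32 and 40 h time points.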

[3] = qHTS RealTime-Glo MT Cell Viability Assay in HepG2 cells - 8 hour (AID 1224873); also: nearly all actives have a fitted effect of over 55% in size
Procedure, shortened: as §1

[4] = qHTS RealTime-Glo MT Cell Viability Assay in HEK293 cells - 40 hour (AID 1224874); details: RealTime-Glo luminescence; max response: hits give low values; also: nearly all actives have a fitted effect of over 50% in size; also: potency is read from the fitted curve at half-maximal effect
Procedure, shortened: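 600 cells/well were plated with the nonlytic NanoLuc/prosubstrate reagent, pre-incubated 5 h, then given 23 nL of compound in DMSO. Incubation at 37 C for 40 h, with luminescence from viable-cell-reduced substrate read repeatedly from 0 h.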

[5] = A CellTox Green Cytotoxicity Assay to monitor cytotoxicity in HEK293 cells - 24 hour (AID 1224875); also: nearly all actives have a fitted effect of over 45% in size; also: potency is read from the fitted curve at half-maximal effect; as to activity change: series mostly up to about 77 µM
Procedure, shortened: as §2

[6] = A CellTox Green Cytotoxicity Assay to monitor cytotoxicity in HepG2 cells - 16 hour (AID 1224876); also: nearly all actives have a fitted effect of over 45% in size
Procedure, shortened: (§3)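 HepG2 cells, 600/well, preincubated 5 h with CellTox Green dye, then exposed to Tox21 compounds in DMSO at 37 C for up to 40 h. Dead-cell DNA fluorescence read at the indicated time point.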

[7] = qHTS RealTime-Glo MT Cell Viability Assay in HepG2 cells - 32 hour (AID 1224877); also: nearly all actives have a fitted effect of over 55% in size
Procedure, shortened: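 Viability was tracked continuously by NanoLuc luminescence from prosubstrate reduced by living HepG2 cells, at successive time points over 40 h of compound exposure. Cells with reagent were preincubated 5 h at 37 °C before compound addition.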

[8] = A CellTox Green Cytotoxicity Assay to monitor cytotoxicity in HepG2 cells - 24 hour (AID 1224878); also: nearly all actives have a fitted effect of over 45% in size; also: potency is read from the fitted curve at half-maximal effect
Procedure, shortened: as §3

[9] = A CellTox Green Cytotoxicity Assay to monitor cytotoxicity in HepG2 cells - 40 hour (AID 1224879); also: nearly all actives have a fitted effect of over 40% in size; also: potency is read from the fitted curve at half-maximal effect
Procedure, shortened: as §3

[10] = qHTS RealTime-Glo MT Cell Viability Assay in HEK293 cells - 16 hour (AID 1224872); also: nearly all actives have a fitted effect of over 50% in size; also: potency is read from the fitted curve at half-maximal effect
Procedure, shortened: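 Viability tracked continuously by luminescence as live cells reduce a prosubstrate for NanoLuc; HEK293 cells preincubated 5 h, compound-treated at 37 C, and read at 0, 8, 16, 24, 32 and 40 h.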
% is scaled to controls: 0 for no effect and ±100 for the full control effect.

COC(=O)CCCCCCCCC(=O)OC
inactive: Potency [1] | Potency [2] | outcome [3] | max response [4] 2.88% | Potency [5] | Potency [6] | Potency [7] | Potency [8] | Potency [9]

c1cc(CN2CCCCC2)cc(OCCCNc2nc3ccccc3s2)c1
active: Potency [10] 9.52 µM | Potency [4] 9.52 µM | Potency [8] 26.8 µM
inactive: Potency [2] | outcome [3] | Potency [5]

CC(C)(C)C(=O)/C=C/c1ccc(Cl)cc1
inactive: Potency [1] | Potency [10] | outcome [3] | max response [4] -0.497% | Potency [5] | Potency [6] | Potency [7] | Potency [8] | Potency [9]

CCC(C)(C)C1CCC(OC)CC1 (stereo not given)
inactive: Potency [1] | Potency [2] | outcome [3] | Potency [5] | Potency [6] | Potency [7] | Potency [8] | Potency [9]

COc1nc(C)nc(N)n1
inactive: Potency [1] | Potency [2] | outcome [3] | max response [4] -1.44% | Potency [5] | Potency [6] | Potency [8]

Cc1onc(-c2ccccc2)c1-c1ccc(S(N)(=O)=O)cc1
inactive: Potency [1] | Potency [2] | outcome [3] | Potency [5] | Potency [6] | Potency [8]

NC(=O)c1ncn([C@@H]2O[C@H](CO)[C@@H](O)[C@H]2O)c1O
inactive: Potency [1] | Potency [10] | outcome [3] | max response [4] 9.45% | Potency [7]
active: Potency [5] 19 µM

C/C=C1\C(=O)C[C@H]2[C@@H]3CCC4=CC(=O)CC[C@]4(C)[C@H]3CC[C@]12C
active: Potency [4] 21.4 µM
inactive: Potency [1] | outcome [3] | Potency [5] | Potency [6] | Potency [8]

CC(CCO)CCCC(C)(C)O (stereo not given)
inactive: Potency [1] | Potency [2] | max response [4] -6.84% | Potency [5] | Potency [6] | Potency [8] | Potency [9]

NC(=O)Nc1nc2ccccc2[nH]1
inactive: Potency [1] | Potency [10] | outcome [3] | max response [4] -25.5% | Potency [6] | Potency [7] | Potency [8] | Potency [9]

C#CC(C)(O)CC(C)C (stereo not given)
inactive: Potency [1] | Potency [2] | outcome [3] | max response [4] 22.3% | Potency [5] | Potency [6] | Potency [7] | Potency [8] | Potency [9]

CCN(CC)S(=O)(=O)c1ccc(C(=O)O)cc1
inactive: Potency [1] | Potency [6] | Potency [7] | Potency [8] | Potency [9]

O=[N+]([O-])c1ccc(Oc2ccc([N+](=O)[O-])cc2)cc1
inactive: Potency [1] | Potency [2] | outcome [3] | Potency [5] | Potency [6] | Potency [8] | Potency [9]

C=CCOCC(O)CS(=O)(=O)O (stereo not given)
inactive: Potency [1] | Potency [2] | outcome [3] | Potency [5] | Potency [6] | Potency [7] | Potency [8] | Potency [9]

CCCCNc1ccccc1
inactive: Potency [1] | Potency [2] | Potency [5] | Potency [6] | Potency [7] | Potency [8] | Potency [9]

CC(C)(O)Cc1ccccc1
inactive: Potency [1] | Potency [2] | outcome [3] | Potency [5] | Potency [6] | Potency [7] | Potency [8] | Potency [9]

CNC(=O)c1c(I)c(NC(=O)CCCCC(=O)Nc2c(I)c(C(=O)O)c(I)c(C(=O)NC)c2I)c(I)c(C(=O)O)c1I
inactive: Potency [1] | Potency [2] | outcome [3] | max response [4] -0.381% | Potency [5] | Potency [6] | Potency [7] | Potency [8] | Potency [9]

c1ccc(CCCc2ccccn2)cc1
inactive: Potency [1] | Potency [10] | Potency [6] | Potency [7] | Potency [8] | Potency [9]

CCN1CCCC1CNC(=O)c1cc(S(N)(=O)=O)ccc1OC (stereo not given)
active: Potency [9] 43.6 µM
inactive: Potency [1] | Potency [2] | outcome [3] | Potency [5] | Potency [6] | Potency [7] | Potency [8]

CC(C)(C)OC(=O)N1C[C@@H](F)C[C@H]1C(=O)O
inactive: Potency [1] | Potency [2] | Potency [5] | Potency [6] | Potency [7] | Potency [8] | Potency [9]

CC(=O)CCc1ccc(O)cc1
inactive: Potency [1] | Potency [2] | outcome [3] | max response [4] -1.37% | Potency [5] | Potency [6] | Potency [8] | Potency [9]

Cc1ncc(CSSCc2cnc(C)c(O)c2CO)c(CO)c1O
inactive: Potency [1] | Potency [2] | outcome [3] | max response [4] 5.83% | Potency [5] | Potency [6] | Potency [8] | Potency [9]

c1ccc2cnncc2c1
inactive: Potency [1] | Potency [2] | outcome [3] | Potency [5] | Potency [6] | Potency [7] | Potency [8] | Potency [9]

OC[C@H]1O[C@@H]2O[C@H]3[C@H](O)[C@@H](O)[C@@H](O[C@H]4[C@H](O)[C@@H](O)[C@@H](O[C@H]5[C@H](O)[C@@H](O)[C@@H](O[C@H]6[C@H](O)[C@@H](O)[C@@H](O[C@H]7[C@H](O)[C@@H](O)[C@@H](O[C@H]8[C@H](O)[C@@H](O)[C@@H](O[C@H]9[C@H](O)[C@@H](O)[C@@H](O[C@H]1[C@H](O)[C@H]2O)O[C@@H]9CO)O[C@@H]8CO)O[C@@H]7CO)O[C@@H]6CO)O[C@@H]5CO)O[C@@H]4CO)O[C@@H]3CO
inactive: Potency [1] | Potency [2] | outcome [3] | max response [4] 1.22% | Potency [5] | Potency [6] | Potency [8] | Potency [9]

CCCCCCCCCCCl
inactive: Potency [1] | Potency [2] | max response [4] 6.94% | Potency [5] | Potency [6] | Potency [7] | Potency [8] | Potency [9]

C1CCCCCCCCCCC1
inactive: cytotoxicity increase [2] -40.6% [at 15.8 µM] | viability change, negative = cytotoxic [3] -9.68% [at 15.8 µM] | activity change [5] -35.9% [at 15.8 µM, hits give high values] | cytotoxicity increase [6] -3.96% [at 15.8 µM] | activity change, negative = cytotoxic [7] 12% [at 15.8 µM] | cytotoxicity [8] -7.04% [at 15.8 µM]

CCCCCC[C@@H](CCC)C(=O)O
inactive: Potency [1] | Potency [2] | max response [4] 13.8% | Potency [5] | Potency [6] | Potency [7] | Potency [8] | Potency [9]
